Measurements published in ChEMBL document CHEMBL3988442, “University of Dundee, Small-Polar-MMV Screening Library” (2021).
Among all 69,000 compounds or so, about 950 (1.4%) showed an effect of 50% or more. The list comes from a sample in which strong results are over-represented; it also holds similar structures and randomly drawn compounds.

Each molecule was assayed on Mycobacterium tuberculosis (assay: Cornell M. t heat shock assay; note: in the data most compounds retested in dose-response had high values).
Format: functional, organism-based
Design: dose or concentration left out as unconfirmed

Going from `COCC(C)(CCO)NC(=O)Nc1cccc(Br)c1C` (stereo not given) to `CCOCC1CN(Cc2ccc(F)cc2)Cc2nn(C)cc21.O=C(O)C(F)(F)F` (stereo not given), the “Percent Effect” value falls from 16.48% to -29.18%.

First: CN1CC(=O)N(c2ccsc2)CC12CCN(C(=O)Nc1ccccc1)C2.O=C(O)C(F)(F)F (stereo not given)
Second: CC(=O)N1CCCC1c1nnn2cc(Nc3ccccc3)ccc12.O=C(O)C(F)(F)F (stereo not given)
The “Percent Effect” value of the first is lower: -18.81% for the first, 86.99% for the second.

Compared with `O=C(N1CCCO1)[C@@]12CCO[C@@H]1CCN(Cc1cccs1)C2.O=C(O)C(F)(F)F`, `CS(=O)(=O)N1CC[C@H]2OCC[C@@]2(C(=O)NCc2ccccn2)C1.O=C(O)C(F)(F)F` is higher in “Percent Effect” value: -21.11% for the first, 65.18% for the second.

Compared with `Cc1ccsc1C(=O)N1CC2CC1(C(=O)NCC1CC1)C2`, `O=C(NCC1CC1)C12CC(CN1Cc1nccs1)C2` is higher in “Percent Effect” value: -11.04% for the first, 54.2% for the second.

Going from `O=C(N1CCCC1)C12CC(CN1Cc1nccs1)C2` to `Fc1ccccc1CC1CCN(Cc2nccs2)CC1`, the “Percent Effect” value falls from 42.03% to 7.97%.

Compared with `Cc1cc(N2CCN(Cc3cn(C)nc3C)CC2)cc(C2CCCN2)n1.Cl` (stereo not given), `Cc1cccc(CN2CCC(NS(C)(=O)=O)CC2)n1` is higher in “Percent Effect” value: -11.47% for the first, 10.63% for the second.

Going from `CC(=O)N1CCCC1c1nnn2cc(-c3ccncc3)ccc12.O=C(O)C(F)(F)F` (stereo not given) to `CC(=O)N1CCCC1c1nnn2cc(NCc3cccnc3)ccc12.O=C(O)C(F)(F)F.O=C(O)C(F)(F)F` (stereo not given), the “Percent Effect” value rises from 8.291% to 27.19%.

Going from `CC(C)(C)c1n[nH]c(C2CN(CCc3ccncc3)CCO2)n1` (stereo not given) to `CC(=O)N1CCN(Cc2ccncc2)CC2(CC(=O)N(C)C2)C1.O=C(O)C(F)(F)F.O=C(O)C(F)(F)F` (stereo not given), the “Percent Effect” value falls from 12.04% to -4.515%.

Compared with `Cn1ccnc1CN1CC[C@H]2CO[C@H](CNc3ncccn3)[C@H]2C1.O=C(O)C(F)(F)F.O=C(O)C(F)(F)F.O=C(O)C(F)(F)F`, `O=C(NCc1ccccn1)[C@@]12CCO[C@@H]1CCN(Cc1ccccn1)C2.O=C(O)C(F)(F)F.O=C(O)C(F)(F)F.O=C(O)C(F)(F)F` is higher in “Percent Effect” value: -17.85% for the first, 19.83% for the second.

Going from `Fc1ccccc1CC1CCN(Cc2ccccn2)CC1` to `Cc1cccc(CN2CCC(Cc3ccccc3F)CC2)n1`, the “Percent Effect” value rises from 54.97% to 100.5%.

First: COc1cc(COCC2CCN(Cc3ccccn3)CC2)cc(OC)c1.O=C(O)C(=O)O
Second: Clc1ccc(COCC2CCN(Cc3ccccn3)CC2)cc1.O=C(O)C(=O)O
The “Percent Effect” value of the first is lower: -10.83% for the first, 53.14% for the second.

First: Fc1ccccc1CC1CCN(Cc2cscn2)CC1
Second: Cc1cccc(CNC(=O)CC2CCN(Cc3ccccn3)CC2)n1
The “Percent Effect” value of the first is higher: -8.017% for the first, -18.17% for the second.

Compared with `Fc1ccc(COCC2CCN(Cc3ccccn3)CC2)cc1.O=C(O)C(=O)O`, `CS(=O)(=O)N1CC[C@H]2OCC[C@@]2(C(=O)NCCc2ccccn2)C1.O=C(O)C(F)(F)F` is higher in “Percent Effect” value: -21.79% for the first, -5.552% for the second.

Going from `CN1C[C@H]2C[C@H](C(=O)Nc3cccnc3)[C@@H](C1)O2` to `CN(C)C(=O)[C@H]1C[C@@H]2CCN(Cc3ccoc3)C[C@@H]2O1.O=C(O)C(F)(F)F`, the “Percent Effect” value rises from -0.0821% to 36.25%.

Compared with `COc1ccc(CNCC(C)Oc2ccccn2)cc1.Cl` (stereo not given), `O=C(NCc1ccccn1)[C@@]12CCO[C@@H]1CCN(c1ncccn1)C2` is higher in “Percent Effect” value: -11.53% for the first, 92.45% for the second.

Compared with `Cc1cc(C(=O)N2CC[C@]3(C[C@@H](OCc4ccccn4)CO3)C2)c(C)o1.O=C(O)C(F)(F)F`, `O=C(NCc1ccccn1)[C@@]12CCO[C@@H]1CCN(C1CCCC1)C2.O=C(O)C(F)(F)F.O=C(O)C(F)(F)F` is higher in “Percent Effect” value: 38.17% for the first, 40.27% for the second.

Going from `CN(C)C(=O)CN1CCc2ncnc(N(C)C)c2CC1.O=C(O)C(F)(F)F` to `Cc1ccc(C(=O)N2Cc3c(CN(C)C)nn(C)c3C2)cc1C.O=C(O)C(F)(F)F`, the “Percent Effect” value falls from 23.34% to -17.18%.

First: COCCn1cc2c(n1)C(CNCc1nccs1)OCC2.O=C(O)C(F)(F)F.O=C(O)C(F)(F)F (stereo not given)
Second: O=C(O)C(F)(F)F.O=C(O)C(F)(F)F.O=C1[C@H]2CN(Cc3cccs3)C[C@H]2CN1CCN1CCCC1
The “Percent Effect” value of the first is lower: -27.8% for the first, -16.55% for the second.

Compared with `CN(C)Cc1cncc2c1CCN(Cc1ccoc1)C2.Cl.Cl.Cl`, `Cc1cnc(CNC(=O)[C@@]23CCO[C@@H]2CCN(c2ncccn2)C3)cn1` is higher in “Percent Effect” value: -10.16% for the first, 39.63% for the second.

First: NC(=O)N1CC[C@H]2CO[C@H](CNC(=O)c3ccnnc3)[C@H]2C1
Second: CC(=O)N1CC[C@H]2OCC[C@@]2(C(=O)NCc2cnc(C)cn2)C1
The “Percent Effect” value of the first is lower: -0.7451% for the first, 51.19% for the second.

First: CC(C)C(=O)N1CCC(C)(c2cc(O)[nH]n2)CC1
Second: COCC(=O)N1CCC(C)(c2cc(O)[nH]n2)CC1
The “Percent Effect” value of the first is lower: 1.922% for the first, 53.15% for the second.

First: COCCN1CCC(C)(c2cc(O)[nH]n2)CC1
Second: CC(C)c1nc(CN2CCC(CO)CC2)cs1
The “Percent Effect” value of the first is lower: -2.336% for the first, 17.89% for the second.

Compared with `CC(C)c1nc(CN2CCCCC2)cs1`, `CC(C)c1nc(CC(=O)Nc2nc(CN3CCCCCC3)cs2)cs1` is higher in “Percent Effect” value: 0.8394% for the first, 104.4% for the second.

First: O=C1c2c(O)cc(O)cc2O[C@@H](c2ccc(O)cc2)[C@@H]1O
Second: Oc1ccc([C@H]2Oc3cc(O)cc(O)c3C[C@@H]2O)cc1
The “Percent Effect” value of the first is higher: 53.66% for the first, -4.634% for the second.

First: COc1cc(C2CC(=O)c3c(O)cc(O)cc3O2)ccc1O (stereo not given)
Second: Cc1nc2c(Nc3cccc(C#N)c3)nc(N)nc2n1C
The “Percent Effect” value of the first is lower: 5.655% for the first, 102.2% for the second.

Going from `Cc1nc2c(Nc3ccc(C#N)cc3)nc(N)nc2n1C` to `CC(=O)c1ccc(Nc2nc(N)nc3c2nc(C)n3C)cc1`, the “Percent Effect” value rises from 5.734% to 10.63%.

Compared with `Cc1cnc(CNC(=O)[C@@]23CCO[C@@H]2CCN(C2CCCC2)C3)cn1.O=C(O)C(F)(F)F`, `O=C(NCCc1ccccn1)[C@@]12CCO[C@@H]1CCN(c1ncccn1)C2` is lower in “Percent Effect” value: 35.39% for the first, -5.799% for the second.

With `Cc1ccc(O[C@@H]2C[C@H]3CN(c4ncc(F)cn4)CCN3C2)cc1.O=C(O)C(F)(F)F.O=C(O)C(F)(F)F` the “Percent Effect” value was 19.77%.
